Laboratory results taken from PubChem BioAssay (EPA / NIEHS).
“And” between values parts separate entries of the source, which are not always exact repeats. Equal values may be shown once. Inconclusive results are not listed. More than one record can exist for a structure, and the calls need not agree. The source made the active and inactive calls. How the source made its calls, unless noted: active means hit-call score of the fitted dose curve at least 0.9, where 1 is the maximum; inconclusive means response in the unintended direction; inactive means score below 0.9.

Experiments:
[1] = target: rat Glutamate, NMDA Agonist Site (GluNMDA), Grin1 (gene 24408) (UniProt P35439); experiment: NVS_LGIC_rGluNMDA_Agonist: NovaScreen (NVS) Ligand-Gated Ion Channel Assay for rat Glutamate, NMDA Agonist Site (GluNMDA) (AID 2283327)
In short: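 Rat forebrain membranes, radioligand binding in the agonist-site protocol; 1 h after dosing; filter-based scintillation counting. Single-concentration duplicate screen at 25 uM, then concentration-response up to 50 uM for actives; gain-of-signal vs DMSO.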

[2] = target: rat Thyrotropin Releasing Hormone Receptor (TRH), Trhr (gene 25570) (UniProt Q01717); experiment: NVS_GPCR_rTRH: NovaScreen (NVS) G Protein-Coupled Receptor Assay for rat Thyrotropin Releasing Hormone Receptor (TRH) (AID 2283329);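 further: hit means lower bound tracer signal versus DMSO baseline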
In short: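 Cell-free radioligand binding on rat forebrain membranes; bound tracer measured by filter-based scintillation counting 4 hours after dosing. Loss of signal versus DMSO baseline indicates displacement; primary screen at 25 uM in duplicate, actives then run in concentration series.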

[3] = target: human Peripheral-type Benzodiazepine Receptor (PBR), TSPO (gene 706) (UniProt P30536); experiment: NVS_MP_hPBR: NovaScreen (NVS) Membrane Protein Assay for human Peripheral-type Benzodiazepine Receptor (PBR) (AID 2283331);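 further: hits reduce radioligand binding relative to DMSO baseline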
In short: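 Human colonic cell membranes were incubated with test chemical for 1 hour; radioligand binding was measured by filter-based scintillation counting. Primary screen ran in duplicate at 25 uM, with actives followed in concentration series; loss of signal versus DMSO baseline.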

NCBI gene 100848466 = experiment: NVS_NR_bPR: NovaScreen (NVS) Nuclear Receptor Binding Assay for bovine Progextron Receptor (PR) (AID 2283343);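 on AC50: actives lower bound radioligand signal below DMSO meaning displacement of the label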
In short: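 Bovine uterine membrane preparation, cell-free; radioligand competitive displacement measured by scintillation counting 18 hours after dosing. Loss of signal versus DMSO baseline indicates binding; primary HTS single concentration 25 uM in duplicate, actives followed in concentration series.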

[4] = target: bovine Estrogen Receptor (ER), ESR1 (gene 407238) (UniProt P49884); experiment: NVS_NR_bER: NovaScreen (NVS) Nuclear Receptor Binding Assay for bovine Estrogen Receptor (ER) (AID 2283345);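 further: actives lower the bound radioligand count which means they displace the ER ligand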
In short: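 Cell-free radioligand binding with receptor from bovine uterine membranes, read by scintillation counting 18 h after dosing. Loss of specific binding was scored against DMSO; primary screen at 25 uM in duplicate, actives then run as concentration series.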

[5] = target: rat Gamma-Aminobutyric Acid Type A Receptor, Non-Selective (GABAR-NonSelective), Gabra1 (gene 29705) (UniProt P62813); experiment: NVS_LGIC_rGABAR_NonSelective: NovaScreen (NVS) Ligand-Gated Ion Channel Assay for rat Gamma-Aminobutyric Acid Type A Receptor, Non-Selective (GABAR-NonSelective) (AID 2283326)
In short: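 Radioligand displacement on rat whole-brain extract, 1 h, filter scintillation readout; signal loss fitted versus DMSO. Primary screen in duplicate at 25 uM; hits (e.g. ≥30% inhibition) retested in concentration-response up to 50 uM.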

[6] = target: rat Peripheral-type Benzodiazepine Receptor (PBR), Tspo (gene 24230) (UniProt P16257); experiment: NVS_MP_rPBR: NovaScreen (NVS) Membrane Protein Assay for rat Peripheral-type Benzodiazepine Receptor (PBR) (AID 2283335)
In short: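 Radioligand displacement, rat kidney membrane prep, 1 h exposure, filter-based scintillation read; DMSO baseline, loss-of-signal scored. Primary screen at 25 uM in duplicate, actives followed up in concentration series.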

[7] = target: rat Glutamate, AMPA Site (AMPA), Gria1 (gene 50592) (UniProt P19490); experiment: NVS_LGIC_rAMPA: NovaScreen (NVS) Ligand-Gated Ion Channel Assay for rat Glutamate, AMPA Site (AMPA) (AID 2283324)
In short: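 Rat forebrain membranes; radioligand binding read 1 h after dosing by filtration and scintillation counting. Duplicate single-point screen at 25 uM, then concentration-response to 50 uM for threshold hits (e.g. 30% inhibition); loss of signal vs DMSO.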

[8] = target: rat Glutamate, MK-801 Agonist Site (GluNMDA_MK801), Grin1 (gene 24408) (UniProt P35439); experiment: NVS_LGIC_rGluNMDA_MK801_Agonist: NovaScreen (NVS) Ligand-Gated Ion Channel Assay for rat Glutamate, MK-801 Agonist Site (GluNMDA_MK801) (AID 2283340)
In short: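 Radioligand binding at MK-801 site in rat forebrain membranes, 1.5 h incubation, filter-based scintillation counting. Initially 25 uM in duplicate; actives then run in concentration-response up to 50 uM, fitted for gain of signal versus DMSO.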

[9] = target: Sodium channel protein type 1 subunit alpha (Rattus norvegicus) (UniProt P04774); experiment: NVS_IC_rNaCh_site2: NovaScreen (NVS) Ion Channel Assay for rat Sodium Channel, Site 2 (NaCh) (AID 2283322);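 further: hit means loss of radioligand binding signal relative to DMSO so AC50 marks displacement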
In short: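 Membranes: rat forebrain. Format: competitive radioligand displacement, filter separation, scintillation readout, 1 h exposure. Primary screen in duplicate at 25 uM; actives retested in concentration series.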

[10] = target: chimpanzee Androgen Receptor (AR), AR (gene 747460) (UniProt O97775); experiment: NVS_NR_cAR: NovaScreen (NVS) Nuclear Receptor Binding Assay for chimpanzee Androgen Receptor (AR) (AID 2283346);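 further: radioligand displacement from AR measured by scintillation counting in a cell-free assay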
In short: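 Cell-free radioligand displacement using receptor protein extracted from Sf9/Sf21 cells; bound radioligand measured by scintillation counting 72 hours after chemical dosing. Loss of signal versus DMSO baseline indicates binding; primary screen single-concentration in duplicate at 25 uM, actives followed in concentration series.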

[11] = target: bovine Gamma-Aminobutyric Acid Type A Receptor BDZ, alpha 5 site (GABARa5), GABRA5 (gene 523515) (UniProt Q08E50); experiment: NVS_LGIC_bGABARa5: NovaScreen (NVS) Ligand-Gated Ion Channel Assay for bovine Gamma-Aminobutyric Acid Type A Receptor BDZ, alpha 5 site (GABARa5) (AID 2283323)
In short: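 Radioligand competitive displacement binding on bovine hippocampal membranes, read 1 hr after dosing by filter-based scintillation counting. Primary screen at 25 uM in duplicate; actives (e.g. ≥30% inhibition) then run in concentration-response up to 50 uM.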

[12] = target: human Androgen Receptor (AR), AR (gene 367) (UniProt P10275); experiment: NVS_NR_hAR: NovaScreen (NVS) Nuclear Receptor Binding Assay for human Androgen Receptor (AR) (AID 2283332)
In short: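 Actives from a duplicate 25 uM single-point screen went on to concentration series. Read-out after 20 h was scintillation counting of displaced radioligand in LnCAP extract, with DMSO as baseline.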

[13] = target: Voltage-gated inwardly rectifying potassium channel KCNH2 (Homo sapiens) (UniProt Q12809); experiment: NVS_IC_hKhERGCh: NovaScreen (NVS) Ion Channel Assay for human Potassium Channel ERG (KhERGCh) (AID 2283333)
In short: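 Cell-free radioligand competition binding on hERG protein extracted from CHO cells, read by filter-based scintillation counting 0.75 h after dosing. Primary screen at 25 uM in duplicate, actives followed in concentration series. Signal loss fitted versus DMSO.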

[14] = target: Glutamate receptor ionotropic, kainate 1 (Rattus norvegicus) (UniProt P22756); experiment: NVS_IC_rKAR: NovaScreen (NVS) Ion Channel Assay for rat Kainic Acid Receptors (KAR) (AID 2283334; active means hit-call score of the fitted dose curve at least 0.9, where 1 is the maximum; inactive means score below 0.9)
In short: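 Radioligand displacement binding using rat forebrain membranes, 1 h incubation, filter-based scintillation counting. Screened in duplicate at 25 uM, with actives retested in concentration-response up to 50 uM; fitted against DMSO.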

[15] = test system: guinea pig Histamine Receptor (H2), gene 100729734; experiment: NVS_GPCR_gH2: NovaScreen (NVS) G Protein-Coupled Receptor Assay for guinea pig Histamine Receptor (H2) (AID 2283342)
In short: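 Radioligand displacement on guinea pig striatal membranes, 1 h after dosing, filter-based scintillation counting; loss of signal versus DMSO. Single-point screen at 25 uM in duplicate, then concentration-response up to 50 uM.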

rat Gamma-Aminobutyric Acid Type A Receptor, Non-Selective (GABAR-NonSelective), Gabra1 (gene 29705), sequence (P62813 whole entry, looked up): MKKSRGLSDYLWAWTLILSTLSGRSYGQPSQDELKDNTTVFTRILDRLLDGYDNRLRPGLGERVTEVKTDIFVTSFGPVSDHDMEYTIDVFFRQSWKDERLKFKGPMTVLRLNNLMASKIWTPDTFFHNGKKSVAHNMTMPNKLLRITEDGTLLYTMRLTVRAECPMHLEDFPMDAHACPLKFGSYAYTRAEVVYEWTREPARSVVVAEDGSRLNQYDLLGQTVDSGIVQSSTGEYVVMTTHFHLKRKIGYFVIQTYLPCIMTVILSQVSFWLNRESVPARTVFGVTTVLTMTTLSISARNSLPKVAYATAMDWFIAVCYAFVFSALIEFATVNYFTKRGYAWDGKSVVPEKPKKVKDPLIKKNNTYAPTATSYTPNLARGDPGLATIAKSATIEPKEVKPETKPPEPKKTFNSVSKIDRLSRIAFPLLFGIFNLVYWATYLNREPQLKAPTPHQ
bovine Estrogen Receptor (ER), ESR1 (gene 407238), sequence (P49884 whole entry, looked up): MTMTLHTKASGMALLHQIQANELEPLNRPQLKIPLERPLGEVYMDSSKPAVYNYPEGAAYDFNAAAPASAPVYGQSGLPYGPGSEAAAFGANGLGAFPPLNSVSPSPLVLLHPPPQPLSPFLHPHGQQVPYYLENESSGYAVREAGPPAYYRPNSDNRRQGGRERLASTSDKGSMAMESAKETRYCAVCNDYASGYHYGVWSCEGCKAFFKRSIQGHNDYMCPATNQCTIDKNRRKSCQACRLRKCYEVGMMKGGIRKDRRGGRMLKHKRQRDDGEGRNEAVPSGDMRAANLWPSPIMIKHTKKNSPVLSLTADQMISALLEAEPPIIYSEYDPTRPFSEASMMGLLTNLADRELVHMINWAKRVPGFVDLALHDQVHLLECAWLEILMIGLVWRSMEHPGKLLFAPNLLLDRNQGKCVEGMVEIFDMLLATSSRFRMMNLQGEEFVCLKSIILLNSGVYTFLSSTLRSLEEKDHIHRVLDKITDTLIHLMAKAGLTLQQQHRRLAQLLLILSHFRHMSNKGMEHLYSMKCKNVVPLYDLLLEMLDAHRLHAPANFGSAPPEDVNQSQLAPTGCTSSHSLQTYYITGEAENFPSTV
rat Peripheral-type Benzodiazepine Receptor (PBR), Tspo (gene 24230), sequence (P16257 whole entry, looked up): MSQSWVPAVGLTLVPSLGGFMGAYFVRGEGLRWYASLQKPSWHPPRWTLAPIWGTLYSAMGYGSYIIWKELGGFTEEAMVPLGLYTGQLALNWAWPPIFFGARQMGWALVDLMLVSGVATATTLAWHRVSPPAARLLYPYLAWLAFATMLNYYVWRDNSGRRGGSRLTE
chimpanzee Androgen Receptor (AR), AR (gene 747460), sequence (O97775 whole entry, looked up): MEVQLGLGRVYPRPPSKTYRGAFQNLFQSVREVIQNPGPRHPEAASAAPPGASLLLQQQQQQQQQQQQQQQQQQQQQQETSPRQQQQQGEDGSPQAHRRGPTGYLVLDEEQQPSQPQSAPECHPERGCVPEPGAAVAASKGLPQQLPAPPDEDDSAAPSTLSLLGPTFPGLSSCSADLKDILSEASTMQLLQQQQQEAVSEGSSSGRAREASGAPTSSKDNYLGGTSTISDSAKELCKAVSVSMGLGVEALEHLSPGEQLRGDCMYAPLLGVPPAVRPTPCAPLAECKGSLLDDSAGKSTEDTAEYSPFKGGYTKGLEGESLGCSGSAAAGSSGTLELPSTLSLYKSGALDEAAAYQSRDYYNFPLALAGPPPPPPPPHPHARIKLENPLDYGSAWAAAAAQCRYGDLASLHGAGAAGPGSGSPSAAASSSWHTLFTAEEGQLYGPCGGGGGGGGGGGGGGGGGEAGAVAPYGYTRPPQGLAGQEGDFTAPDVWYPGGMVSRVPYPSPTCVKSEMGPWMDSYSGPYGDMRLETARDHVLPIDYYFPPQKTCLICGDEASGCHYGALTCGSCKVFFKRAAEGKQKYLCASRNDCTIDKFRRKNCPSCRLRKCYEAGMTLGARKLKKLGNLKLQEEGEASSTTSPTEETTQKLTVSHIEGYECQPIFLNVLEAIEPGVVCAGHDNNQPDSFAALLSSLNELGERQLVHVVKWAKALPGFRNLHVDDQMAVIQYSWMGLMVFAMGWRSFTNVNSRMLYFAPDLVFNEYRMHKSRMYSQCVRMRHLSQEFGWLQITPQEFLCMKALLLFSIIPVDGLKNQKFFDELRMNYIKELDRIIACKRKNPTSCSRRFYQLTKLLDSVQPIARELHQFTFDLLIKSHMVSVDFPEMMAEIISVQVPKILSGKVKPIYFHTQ
human Peripheral-type Benzodiazepine Receptor (PBR), TSPO (gene 706), sequence (P30536 whole entry, looked up): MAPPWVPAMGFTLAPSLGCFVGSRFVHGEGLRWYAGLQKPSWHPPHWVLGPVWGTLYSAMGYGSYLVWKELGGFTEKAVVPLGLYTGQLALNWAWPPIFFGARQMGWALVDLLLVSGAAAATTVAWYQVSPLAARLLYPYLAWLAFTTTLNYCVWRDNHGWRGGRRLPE
rat Glutamate, AMPA Site (AMPA), Gria1 (gene 50592), sequence (P19490 whole entry, looked up): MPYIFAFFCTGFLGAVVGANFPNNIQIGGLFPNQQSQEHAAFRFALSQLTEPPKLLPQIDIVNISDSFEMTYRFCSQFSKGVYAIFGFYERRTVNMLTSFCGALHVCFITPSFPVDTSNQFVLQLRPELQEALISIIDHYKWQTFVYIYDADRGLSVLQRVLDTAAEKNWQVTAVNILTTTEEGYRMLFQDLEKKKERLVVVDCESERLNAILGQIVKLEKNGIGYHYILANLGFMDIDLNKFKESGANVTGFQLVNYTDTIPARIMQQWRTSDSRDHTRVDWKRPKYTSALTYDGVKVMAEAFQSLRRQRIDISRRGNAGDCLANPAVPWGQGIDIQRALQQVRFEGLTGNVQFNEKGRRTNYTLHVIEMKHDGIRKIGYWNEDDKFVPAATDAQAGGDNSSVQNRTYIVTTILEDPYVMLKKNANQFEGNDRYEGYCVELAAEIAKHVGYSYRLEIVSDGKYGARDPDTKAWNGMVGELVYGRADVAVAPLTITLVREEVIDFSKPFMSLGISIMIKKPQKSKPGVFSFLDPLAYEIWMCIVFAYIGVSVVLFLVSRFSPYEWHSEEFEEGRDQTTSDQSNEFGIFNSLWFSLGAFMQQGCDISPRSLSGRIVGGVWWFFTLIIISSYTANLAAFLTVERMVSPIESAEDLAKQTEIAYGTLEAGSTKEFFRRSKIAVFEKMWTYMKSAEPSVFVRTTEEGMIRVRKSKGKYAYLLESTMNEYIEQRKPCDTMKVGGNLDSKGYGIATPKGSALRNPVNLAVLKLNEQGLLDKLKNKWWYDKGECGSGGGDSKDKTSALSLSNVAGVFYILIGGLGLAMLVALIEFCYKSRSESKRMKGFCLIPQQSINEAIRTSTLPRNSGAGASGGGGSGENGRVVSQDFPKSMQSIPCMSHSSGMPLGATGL
rat Thyrotropin Releasing Hormone Receptor (TRH), Trhr (gene 25570), sequence (Q01717 whole entry, looked up): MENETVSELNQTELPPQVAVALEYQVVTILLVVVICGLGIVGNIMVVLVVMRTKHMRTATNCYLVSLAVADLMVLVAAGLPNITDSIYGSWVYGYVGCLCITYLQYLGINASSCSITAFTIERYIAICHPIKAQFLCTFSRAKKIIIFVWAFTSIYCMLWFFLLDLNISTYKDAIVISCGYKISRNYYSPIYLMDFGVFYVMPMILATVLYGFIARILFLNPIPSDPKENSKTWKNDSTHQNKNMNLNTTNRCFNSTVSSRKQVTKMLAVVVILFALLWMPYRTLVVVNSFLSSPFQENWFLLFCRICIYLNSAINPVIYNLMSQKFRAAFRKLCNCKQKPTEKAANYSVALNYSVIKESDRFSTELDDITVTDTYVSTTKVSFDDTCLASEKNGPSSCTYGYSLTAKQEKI
human Androgen Receptor (AR), AR (gene 367), sequence (P10275 whole entry, looked up): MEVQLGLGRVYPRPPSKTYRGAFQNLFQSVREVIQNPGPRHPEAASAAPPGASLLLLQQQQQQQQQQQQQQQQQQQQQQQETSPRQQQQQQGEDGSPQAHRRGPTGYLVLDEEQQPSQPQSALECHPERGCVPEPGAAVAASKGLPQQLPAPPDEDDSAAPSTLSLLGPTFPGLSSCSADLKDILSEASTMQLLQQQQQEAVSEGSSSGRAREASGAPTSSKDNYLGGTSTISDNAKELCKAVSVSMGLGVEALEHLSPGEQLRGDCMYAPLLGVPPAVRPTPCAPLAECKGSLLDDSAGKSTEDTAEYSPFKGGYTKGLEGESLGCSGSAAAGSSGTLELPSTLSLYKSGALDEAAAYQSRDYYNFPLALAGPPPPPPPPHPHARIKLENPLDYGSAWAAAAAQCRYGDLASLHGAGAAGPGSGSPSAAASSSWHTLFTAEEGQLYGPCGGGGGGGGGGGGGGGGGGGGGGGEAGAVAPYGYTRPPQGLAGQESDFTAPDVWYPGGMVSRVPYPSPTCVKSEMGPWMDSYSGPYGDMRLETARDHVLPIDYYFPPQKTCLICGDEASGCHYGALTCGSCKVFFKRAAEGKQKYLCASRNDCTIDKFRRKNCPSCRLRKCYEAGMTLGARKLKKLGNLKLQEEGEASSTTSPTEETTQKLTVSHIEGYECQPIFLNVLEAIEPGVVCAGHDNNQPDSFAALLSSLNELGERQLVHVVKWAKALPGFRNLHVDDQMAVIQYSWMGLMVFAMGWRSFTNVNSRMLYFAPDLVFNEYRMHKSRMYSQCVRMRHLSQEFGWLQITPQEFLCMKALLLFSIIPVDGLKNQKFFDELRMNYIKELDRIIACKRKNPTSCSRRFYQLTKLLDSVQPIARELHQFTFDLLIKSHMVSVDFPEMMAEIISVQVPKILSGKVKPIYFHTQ
bovine Gamma-Aminobutyric Acid Type A Receptor BDZ, alpha 5 site (GABARa5), GABRA5 (gene 523515), sequence (Q08E50 whole entry, looked up): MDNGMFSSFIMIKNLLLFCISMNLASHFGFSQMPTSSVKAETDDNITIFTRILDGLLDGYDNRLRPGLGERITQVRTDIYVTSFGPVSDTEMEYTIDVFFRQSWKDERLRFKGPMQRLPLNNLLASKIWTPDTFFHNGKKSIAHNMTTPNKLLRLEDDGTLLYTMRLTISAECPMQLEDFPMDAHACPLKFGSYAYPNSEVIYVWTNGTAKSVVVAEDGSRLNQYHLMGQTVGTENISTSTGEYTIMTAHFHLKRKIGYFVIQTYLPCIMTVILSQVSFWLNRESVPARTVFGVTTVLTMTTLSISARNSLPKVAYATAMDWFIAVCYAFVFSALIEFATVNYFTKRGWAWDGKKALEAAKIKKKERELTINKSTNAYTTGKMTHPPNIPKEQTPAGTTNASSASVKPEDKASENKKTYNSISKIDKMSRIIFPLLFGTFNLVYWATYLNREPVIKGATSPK

## CC(C)(C)[C@@H](O)[C@@H](Cc1ccc(Cl)cc1)n1cncn1
[1]
  outcome: inactive

## CCCCC(CC)CN1C(=O)C2C3C=CC(C3)C2C1=O (stereo not given)
[2]
  outcome: inactive
[3]
  outcome: inactive
NCBI gene 100848466
  outcome: inactive
[4]
  outcome: inactive

## O=C(c1ccccc1)C1CCCCC1
[2]
  outcome: inactive
[4]
  outcome: inactive

## COC(=O)CSc1cc(N=c2sc(=O)n3n2CCCC3)c(F)cc1Cl
[5]
  outcome: inactive
[3]
  outcome: inactive
[6]
  outcome: inactive

## S=C([S-])NCCNC(=S)[S-].[Mn+2]
[7]
  outcome: inactive
[1]
  outcome: inactive
[3]
  outcome: inactive
[6]
  AC50: 15.3 µM (active)
[8]
  outcome: inactive

## CC(=O)S[C@@H]1CC2=CC(=O)CC[C@]2(C)[C@H]2CC[C@@]3(C)[C@@H](CC[C@@]34CCC(=O)O4)[C@H]12
[9]
  AC50: 8.6 µM (active)
[1]
  outcome: inactive
[2]
  outcome: inactive
[3]
  outcome: inactive
NCBI gene 100848466
  AC50: 1.53 µM (active)
[4]
  outcome: inactive
[10]
  AC50: 6.35 nM (active) and 29.2 nM (active)

## CCOC(=O)C(C)Oc1ccc(Oc2cnc3cc(Cl)ccc3n2)cc1 (stereo not given)
[5]
  outcome: inactive
[4]
  outcome: inactive

## CCCCC(CC)COC(=O)c1ccccc1C(=O)O (stereo not given)
[3]
  AC50: 39.2 µM (active)
[6]
  outcome: inactive

## CCCCCOC(=O)COc1cc(N2C(=O)C3=C(CCCC3)C2=O)c(F)cc1Cl
[7]
  outcome: inactive
[3]
  AC50: 2.72 µM (active)
[6]
  AC50: 1.23 µM (active)

## S=C(S)NCCNC(=S)S.[Mn+2].[S-]C([S-])=NCCN=C([S-])[S-].[Zn+2]
[7]
  AC50: 4.81 µM (active)
  outcome: inactive
[1]
  outcome: inactive
[3]
  AC50: 9.51 µM (active) and 4.71 µM (active) and 3.45 µM (active)
[6]
  outcome: inactive
[8]
  AC50: 17.3 µM (active) and 25 µM (active)
[10]
  AC50: 12.5 µM (active)

## CCOC(=O)NCCOc1ccc(Oc2ccccc2)cc1
[9]
  outcome: inactive
[3]
  outcome: inactive

## CC1(C)C(C=C(Cl)Cl)C1C(=O)OCc1cccc(Oc2ccccc2)c1 (stereo not given)
[2]
  outcome: inactive
[3]
  AC50: 40.2 µM (active)
[6]
  outcome: inactive
NCBI gene 100848466
  outcome: inactive
[4]
  outcome: inactive

## Oc1ccc(C(c2ccc(O)cc2)C(Cl)(Cl)Cl)cc1
[11]
  outcome: inactive
[7]
  outcome: inactive
[3]
  outcome: inactive
[6]
  AC50: 4.65 µM (active)
NCBI gene 100848466
  AC50: 3.6 µM (active)
[10]
  AC50: 6.15 µM (active)

## CCCN(CCC)C(=O)SCC
[3]
  outcome: inactive
[12]
  outcome: inactive
[6]
  AC50: 25 µM (active)
  outcome: inactive
NCBI gene 100848466
  outcome: inactive

## c1ccc(Nc2ccccc2)cc1
[5]
  outcome: inactive
NCBI gene 100848466
  outcome: inactive

## O=C(c1ccc(O)cc1O)c1ccc(O)cc1O
[2]
  outcome: inactive
[12]
  AC50: 1.39 µM (active)
NCBI gene 100848466
  AC50: 16.4 µM (active)
[10]
  AC50: 2.73 µM (active)

## C=CCOC(Cn1ccnc1)c1ccc(Cl)cc1Cl (stereo not given)
[9]
  AC50: 4.57 µM (active)
[2]
  AC50: 17 µM (active)
[3]
  AC50: 10.6 µM (active)
[13]
  AC50: 12.5 µM (active)
[14]
  outcome: inactive
[6]
  AC50: 8.58 µM (active)
[8]
  outcome: inactive
[15]
  AC50: 6.78 µM (active)
NCBI gene 100848466
  AC50: 13 µM (active)
[10]
  AC50: 9.9 µM (active)
